Reference: PubChem BioAssay AID2561 (National Center for Advancing Translational Sciences (NCATS), 2010)
Records with an inconclusive call do not appear. Entries that show only a call come without a potency. Active and inactive are the calls of the source. Calls come from the whole dose curve; as a rule, active = well fitted inhibition curve with a large enough effect; inconclusive = small, poorly fitted or top-dose-only effect, or effect the other way; inactive = flat fitted curve, though single readings scatter.

Target: Pyruvate kinase (Leishmania mexicana) (UniProt Q27686)
Sequence (Q27686 whole entry, looked up): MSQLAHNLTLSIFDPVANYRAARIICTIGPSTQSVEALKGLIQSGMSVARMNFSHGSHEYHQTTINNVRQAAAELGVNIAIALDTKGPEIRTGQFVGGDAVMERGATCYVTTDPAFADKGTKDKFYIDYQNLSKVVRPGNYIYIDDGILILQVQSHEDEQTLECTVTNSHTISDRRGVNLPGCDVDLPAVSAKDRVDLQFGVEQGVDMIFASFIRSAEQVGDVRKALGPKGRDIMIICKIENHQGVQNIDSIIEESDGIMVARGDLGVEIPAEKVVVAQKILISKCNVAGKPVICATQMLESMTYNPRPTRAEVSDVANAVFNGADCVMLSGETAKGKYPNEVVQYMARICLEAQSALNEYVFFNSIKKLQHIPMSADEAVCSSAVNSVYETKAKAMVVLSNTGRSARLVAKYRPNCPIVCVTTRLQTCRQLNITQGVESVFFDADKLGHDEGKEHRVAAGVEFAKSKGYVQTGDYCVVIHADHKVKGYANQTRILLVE
Experiment: Confirmation Assay for Inhibitors of Leishmania Mexicana Pyruvate Kinase (LmPK): for Probe SAR
Settings: purified LmPK, ATP generation, Kinase-Glo luminescence; series mostly up to 57.5 µM
Excerpt: NIH Chemical Genomics Center [NCGC] Malcolm Walkinshaw, Hugh Morgan, Linda Gilmore University of Edinburgh, UK MLPCN Grant: 1 R03 MH085697-01 NCGC Assay Overview: Pyruvate kinase (L. Mexicana) (LmPK) enzyme was supplied as a highly purified (>95% pure) sulphate-free preparation from University of Edinburgh, UK and assayed for its ability to generate ATP from ADP using phosphoenolpyruvate (PEP) as a substrate. ATP generation was detected in a coupled reaction by luciferase-mediated luminescence, an ATP-dependent process. Pyruvate kinase substrates, PEP and ADP, were present in the assay at Km and approximately 10-fold below Km respectively. The enzyme was assayed at an intermediate level of activity to screen for both inhibitors and activators.
NCGC Assay Protocol Summary: Three uL of enzyme mix (kept on ice) in assay buffer (50 mM Imidazole pH7.2, 50 mM KCl, 7 mM MgCl2, 0.01% Tween 20, 0.05% BSA) containing PEP (0.5 mM final concentration) and LmPK (0.1 nM final concentration) was dispensed into white solid bottom 1,536 well microtiter plates. 23 nL of compound were delivered by a pin tool and 1 uL of ADP mix in assay buffer (r.t; 0.1 mM final ADP concentration) was added. Plates were incubated at room temperature for 1 hour. Two uL of detection mix (Kinase-Glo, Promega; at 4 degree Celsius protected from light) was added and luminescence read by a ViewLux (Perkin Elmer) at 1 second exposure/plate. Data were normalized to the uninhibited and AC100 inhibition (no enzyme). To monitor activation, the first column contained a five-fold concentration of LmPK (0.5 nM).
Potency is the fitted concentration of half-maximal effect.

Compound	Potency
COc1ccccc1OC1=NS(=O)(=O)c2ccccc21	4.31 µM (active)
O=C1c2ccccc2C(=O)N1c1noc2ccccc12	inactive
Cc1ccc(NS(=O)(=O)c2ccc3c(c2)N(C)CCO3)cc1C	inactive
O=[S+]1([O-])N=C(Oc2cccnc2)c2ccccc21	inactive
O=C1NS(=O)(=O)c2cc(Br)ccc21	inactive
Cc1cc(=O)oc2cc(SC3=NS(=O)(=O)c4ccccc43)ccc12	1.83 µM (active)
O=S(=O)(c1ccc2c(c1)OCCO2)N1CCN(S(=O)(=O)c2c(F)cccc2F)CC1	inactive
CN=c1nc(-c2ccccc2)n(-c2ccccc2)s1	inactive
Cc1ccccc1Nc1c(-c2ccccc2)nc2cccc(C)n12	inactive
O=S(=O)(Nc1ccc(O)c(NS(=O)(=O)c2ccccc2)c1)c1ccccc1	inactive
Cc1nc(-c2ccc(S(=O)(=O)Nc3ccc(C)c(C)c3)s2)cs1	inactive
Cc1cc2c(s1)c1cnn(Cc3ccccc3F)c(=O)c1n2C	inactive
Nc1ccc2c(c1)S(=O)(=O)NC2=O	inactive
COc1cccc(N2C(=O)c3ccccc3C2=O)c1	inactive
COC(=O)c1ccc2c(c1)S(=O)(=O)N=C2Sc1cc(C)ccc1C	8.19 µM (active)
O=C1c2ccccc2C(=O)N1c1ccc(Cl)cc1	inactive
Cc1ccc(NS(=O)(=O)c2cccc(C(=O)O)c2)cc1C	inactive
Cc1ccc(NS(=O)(=O)c2cc3c(cc2Br)NC(=O)CO3)cc1C	inactive
Cc1ccc(C)c(NC2=NS(=O)(=O)c3ccccc32)c1	inactive
O=C1c2ccccc2C(=O)N1c1cccc2ncccc12	inactive

Compound	Potency
O=C1CCc2cc(S(=O)(=O)Nc3ccc(F)cc3)ccc2N1	inactive
COc1ccccc1NS(=O)(=O)c1ccc2c(c1)CCC(=O)N2	inactive
O=S1(=O)N=C(Oc2ccc(C(F)(F)F)cc2)c2ccccc21	3.66 µM (active)
COc1ccc(NS(=O)(=O)c2ccc3c(c2)CCC(=O)N3)cc1	inactive
O=C1NS(=O)(=O)C(c2ccccc2)C1c1ccccc1 (stereo not given)	inactive
Cc1ccc(NS(=O)(=O)c2ccc3c(ccn3C)c2)cc1C	inactive
Cc1ccc(NS(=O)(=O)c2ccc3c(c2)NC(=O)CO3)cc1C	inactive
Cc1ccc(NS(=O)(=O)c2ccc3c(c2)CCCC(=O)N3)cc1C	inactive
O=C1c2ccccc2C(=O)N1c1ccc(O)cc1	inactive
Cc1ccc2nc(-c3ccc(C)o3)c(NC3CCCC3)n2c1	inactive
Cc1cc(C)c2nc(C3C(=O)c4ccccc4C3=O)ccc2c1	inactive
Cc1cc(C)c2[nH]c(C3C(=O)c4ccccc4C3=O)cc(=O)c2c1	inactive
CC(=O)Nc1ccc(S(=O)(=O)Nc2ccc(C)c(C)c2)cc1	inactive
O=C1c2ccccc2C(=O)N1c1cccc2cccnc12	inactive
O=C1c2ccccc2C(=O)N1c1cc(=O)c2ccccc2[nH]1	3.26 µM (active)
Cc1ccc(N2C(=O)c3ccccc3C2=O)c(C)c1	inactive
Cc1ccc2nc(-c3ccc(C)o3)c(Nc3ccc4c(c3)OCO4)n2c1	inactive
COc1cccc(OC2=NS(=O)(=O)c3ccccc32)c1	inactive
Cc1ccc(NS(=O)(=O)c2cccc(Cl)c2)cc1C	inactive
Cc1ccc(NS(=O)(=O)c2ccc(N3CCCC3=O)cc2)cc1C	inactive
